Results on 25 compounds are retold here after the supplement of paper PMC10037445.

“And” between values parts separate entries of the source, which are not always exact repeats. Identical values can stand only once. Whole data set: some 2,900 compounds, median “NF-kB SEAP reporter activity, fold change vs agonist alone” near 0.99, cut for the highest 2% near 2.6. What follows is part of a selection rich in the highest values, with near analogues and random picks from the rest.

Experiment [1] has as its system RAW-Dual. The experiment is described as follows: NF-kB SEAP reporter activity, fold change vs agonist alone; cytotoxicity flag (confluency mask): cytotoxic (confluency <70% of control); higher = enhanced NF-kB activity. An outline of the steps:
(§1)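 After 50 nL of library stock was delivered by pin tool to RAW-Dual macrophages (50,000 cells/well, DMEM, 384-well plates), a PRR agonist was added 1 h later and the plates were kept at 37 °C, 5% CO2. Twenty hours later, IRF was read from supernatant by QuantiLuc luminescence and NF-κB by QuantiBlue absorbance at 620 nm. Reporter activity is stated as fold change over agonist-alone wells. Wells with IncuCyte confluency under 70% of agonist controls in both mask sets were counted as cytotoxic.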

Experiment [2] deals with RAW-Dual. The experiment is described as follows: NF-kB SEAP reporter activity, fold change vs agonist alone; higher = enhanced NF-kB activity. An outline of the steps:
as §1

The subject of experiment [3] is RAW-Dual. The experiment is described as follows: NF-kB SEAP reporter activity, fold change vs agonist alone; cytotoxicity flag (confluency mask): not cytotoxic; higher = enhanced NF-kB activity. An outline of the steps: as §1
Setting [4] is: agonist: ODN 1826 (TLR9) 0.5 ug/mL.
Setting [5] is: agonist: Pam2CSK4 (TLR2/6) 0.1 ug/mL.
Where [6] appears, read: agonist: Pam3CSK4 (TLR2/1) 0.1 ug/mL.
Where [7] appears, read: library stock concentration (final ~1000-fold dilution): 10 mM, cytotoxicity flag (confluency mask): cytotoxic (confluency <70% of control), agonist: Imiquimod (TLR7) […].
Setting [8] is: library stock concentration (final ~1000-fold dilution): 10 mM, cytotoxicity flag (confluency mask): cytotoxic (confluency <70% of control), agonist: MPLA (TLR4) […].
[9] abbreviates: library stock concentration (final ~1000-fold dilution): 10 mM, cytotoxicity flag (confluency mask): not cytotoxic, agonist: Imiquimod (TLR7) […].
[10] abbreviates: library stock concentration (final ~1000-fold dilution): 10 mM, cytotoxicity flag (confluency mask): not cytotoxic, agonist: MPLA (TLR4) […].

For the compound `Cc1cncc(CN2CCC(=C3c4ccc(Cl)cc4CCc4cccnc43)CC2)c1.O=C(O)/C=C/C(=O)O` (library stock concentration (final ~1000-fold dilution): 10 mM), the “NF-kB SEAP reporter activity” value in the experiment on RAW-Dual [1] (agonist: LPS (TLR4) 0.1 ug/mL) is 0.652; with RAW-Dual [1] (setting [4]) it was 0.37; with RAW-Dual [1] (setting [5]), 0.456; in the experiment with RAW-Dual [1] (setting [6]), 0.408.

For `Cc1cncc(CN2CCC(=C3c4ccc(Cl)cc4CCc4cccnc43)CC2)c1.O=C(O)/C=C/C(=O)O`, the “NF-kB SEAP reporter activity” value in the experiment with RAW-Dual [2] (setting [7]) came to 1.02; in the experiment with RAW-Dual [2] (setting [8]) it was 0.719.

`CCC1OC(=O)C(C)C(OC2CC(C)(OC)C(O)C(C)O2)C(C)C(OC2OC(C)CC(N(C)C)C2O)C(C)(O)CC(C)CN(C)C(C)C(O)C1(C)O.O.O` (stereo unspecified) (library stock concentration (final ~1000-fold dilution): 10 mM): the “NF-kB SEAP reporter activity” value in the experiment on RAW-Dual [3] (agonist: LPS (TLR4) 0.1 ug/mL) was 1.49; in the experiment on RAW-Dual [3] (setting [4]), 0.371; with RAW-Dual [3] (setting [5]), 0.896; with RAW-Dual [3] (setting [6]) it was 0.978.

Take `CCC1OC(=O)C(C)C(OC2CC(C)(OC)C(O)C(C)O2)C(C)C(OC2OC(C)CC(N(C)C)C2O)C(C)(O)CC(C)CN(C)C(C)C(O)C1(C)O.O.O` (stereo unspecified): the entries for the “NF-kB SEAP reporter activity” value with RAW-Dual [2] (setting [9]) and in the experiment on RAW-Dual [2] (setting [10]) were 0.506 and 1.46, respectively.

`Cn1cc(-c2ccc3ncc(Cc4ccc5ncccc5c4)n3n2)cn1`: the “NF-kB SEAP reporter activity” value in the experiment with RAW-Dual [2] (setting [9]) came to 1.37; with RAW-Dual [2] (setting [10]), 1.23.

With `COc1cc(OC)cc(N(CCNC(C)C)c2ccc3ncc(-c4cnn(C)c4)nc3c2)c1`, the “NF-kB SEAP reporter activity” value in the experiment with RAW-Dual [2] (setting [7]) worked out at 1.76; with RAW-Dual [2] (setting [8]), 2.21.

Turning to `COc1cc2ncc(-c3ccccc3)nc2cc1OC`, the entries for the “NF-kB SEAP reporter activity” value in the experiment with RAW-Dual [2] (setting [9]) and in the experiment with RAW-Dual [2] (setting [10]) were 1.16 and 1.39, respectively.

For `COc1cc2ncc(-c3ccccc3)nc2cc1OC` (library stock concentration (final ~1000-fold dilution): 10 mM), the “NF-kB SEAP reporter activity” value in the experiment with RAW-Dual [3] (agonist: LPS (TLR4) 0.1 ug/mL) turned out to be 1.78; with RAW-Dual [3] (setting [4]), 1.28; with RAW-Dual [3] (setting [5]), 0.915; with RAW-Dual [3] (setting [6]) it was 0.864.

For `Cn1cc(-c2ccc3ncc(Cc4ccc5ncccc5c4)n3n2)cn1` (library stock concentration (final ~1000-fold dilution): 10 mM), the “NF-kB SEAP reporter activity” value with RAW-Dual [3] (agonist: LPS (TLR4) 0.1 ug/mL) came to 1.88; with RAW-Dual [3] (setting [4]), 1.35; in the experiment with RAW-Dual [3] (setting [5]), 1.31; in the experiment on RAW-Dual [3] (setting [6]), 1.47.

In the case of `COc1cc(OC)cc(N(CCNC(C)C)c2ccc3ncc(-c4cnn(C)c4)nc3c2)c1` (library stock concentration (final ~1000-fold dilution): 10 mM), the “NF-kB SEAP reporter activity” value in the experiment with RAW-Dual [1] (agonist: LPS (TLR4) 0.1 ug/mL) amounted to 3.64; in the experiment on RAW-Dual [1] (setting [4]), 0.427; in the experiment with RAW-Dual [1] (setting [5]), 1.06; in the experiment on RAW-Dual [1] (setting [6]) it was 1.57.

For `Br.COc1ccc2c3c1OC1CC(O)C=CC31CCN(C)C2` (stereo unspecified), the “NF-kB SEAP reporter activity” value with RAW-Dual [2] (library stock concentration (final ~1000-fold dilution): 10 mM water, cytotoxicity flag (confluency mask): not cytotoxic, agonist: Imiquimod (TLR7) […]) worked out at 0.936; in the experiment on RAW-Dual [2] (library stock concentration (final ~1000-fold dilution): 10 mM water, cytotoxicity flag (confluency mask): not cytotoxic, agonist: MPLA (TLR4) […]) it was 0.997.

Turning to `Br.COc1ccc2c3c1OC1CC(O)C=CC31CCN(C)C2` (stereo unspecified) (library stock concentration (final ~1000-fold dilution): 10 mM water), the “NF-kB SEAP reporter activity” value with RAW-Dual [3] (agonist: LPS (TLR4) 0.1 ug/mL) came out at 1.12; with RAW-Dual [3] (setting [4]), 1.02; in the experiment on RAW-Dual [3] (setting [5]), 1.12; in the experiment with RAW-Dual [3] (setting [6]) it was 1.16.

Take `CC(C)C(C(=O)O)N1C(=O)/C(=C/c2ccc(Br)cc2)SC1=S` (stereo unspecified): the “NF-kB SEAP reporter activity” value with RAW-Dual [2] (setting [9]) stood at 0.992; with RAW-Dual [2] (setting [10]), 1.01.

`CC(C)C(C(=O)O)N1C(=O)/C(=C/c2ccc(Br)cc2)SC1=S` (stereo unspecified) (library stock concentration (final ~1000-fold dilution): 10 mM): the “NF-kB SEAP reporter activity” value is 1.12 in the experiment on RAW-Dual [3] (agonist: LPS (TLR4) 0.1 ug/mL), 0.953 with RAW-Dual [3] (setting [4]), 0.947 in the experiment with RAW-Dual [3] (setting [5]) and 1.05 with RAW-Dual [3] (setting [6]).

On to `CC1(C)C(C(=O)O)N2C(=O)CC2S1(=O)=O` (stereo unspecified) (library stock concentration (final ~1000-fold dilution): 10 mM), for which the “NF-kB SEAP reporter activity” value is 1.04 and 0.881 with RAW-Dual [3] (agonist: LPS (TLR4) 0.1 ug/mL); 1.01 and 1.03 in the experiment with RAW-Dual [3] (setting [4]); 0.96 and 1.14 with RAW-Dual [3] (setting [5]); 1.05 and 1.19 with RAW-Dual [3] (setting [6]).

With `Cl.O=c1[nH]ccc2c(S(=O)(=O)N3CCCNCC3)cccc12`, the “NF-kB SEAP reporter activity” value with RAW-Dual [2] (setting [9]) stood at 1; in the experiment with RAW-Dual [2] (setting [10]), 0.986.

Turning to `Cl.O=c1[nH]ccc2c(S(=O)(=O)N3CCCNCC3)cccc12` (library stock concentration (final ~1000-fold dilution): 10 mM), the “NF-kB SEAP reporter activity” value in the experiment on RAW-Dual [3] (agonist: LPS (TLR4) 0.1 ug/mL) was found to be 1.22; with RAW-Dual [3] (setting [4]), 0.968; in the experiment with RAW-Dual [3] (setting [5]), 1.05; in the experiment on RAW-Dual [3] (setting [6]), 1.23.

On to `CCN(CC)Cc1ccc2cc(COC(=O)Nc3ccc(C(=O)NO)cc3)ccc2c1.Cl.O`, for which the “NF-kB SEAP reporter activity” value with RAW-Dual [2] (setting [9]) worked out at 0.805; with RAW-Dual [2] (setting [10]) it was 1.17.

As for `COc1ccc(Cn2ccc3ccc(C(=O)NO)cc32)cc1`, the “NF-kB SEAP reporter activity” value was 0.789 in the experiment on RAW-Dual [2] (setting [9]) and 0.903 in the experiment on RAW-Dual [2] (setting [10]).

Take `COc1ccc(Cn2ccc3ccc(C(=O)NO)cc32)cc1` (library stock concentration (final ~1000-fold dilution): 10 mM): the “NF-kB SEAP reporter activity” value is 0.996 in the experiment on RAW-Dual [3] (agonist: LPS (TLR4) 0.1 ug/mL), 0.62 in the experiment with RAW-Dual [3] (setting [4]), 0.788 in the experiment with RAW-Dual [3] (setting [5]) and 0.588 in the experiment with RAW-Dual [3] (setting [6]).

With `CCN(CC)Cc1ccc2cc(COC(=O)Nc3ccc(C(=O)NO)cc3)ccc2c1.Cl.O` (library stock concentration (final ~1000-fold dilution): 10 mM), the “NF-kB SEAP reporter activity” value in the experiment with RAW-Dual [3] (agonist: LPS (TLR4) 0.1 ug/mL) turned out to be 7.02; in the experiment on RAW-Dual [3] (setting [4]) it was 0.922; with RAW-Dual [3] (setting [5]), 1.87; in the experiment on RAW-Dual [3] (setting [6]) it was 1.04.

In the case of `COCc1ccc(-c2ccc3ncc(C(N)=O)c(NC(C)C4CCOCC4)c3c2)cn1` (stereo unspecified), the figures for the “NF-kB SEAP reporter activity” value in the experiment with RAW-Dual [2] (setting [9]) and in the experiment with RAW-Dual [2] (setting [10]) were 0.993 and 1.35, respectively.

On to `COCc1ccc(-c2ccc3ncc(C(N)=O)c(NC(C)C4CCOCC4)c3c2)cn1` (stereo unspecified) (library stock concentration (final ~1000-fold dilution): 10 mM), for which the “NF-kB SEAP reporter activity” value was found to be 1.75 with RAW-Dual [3] (agonist: LPS (TLR4) 0.1 ug/mL), 1.19 in the experiment on RAW-Dual [3] (setting [4]), 1.45 in the experiment with RAW-Dual [3] (setting [5]) and 2.13 with RAW-Dual [3] (setting [6]).

As to `O=S(=O)(NCCN1CCNCC1)c1ccc(NC2CCCCC2)c(NCc2ccccc2)c1` (library stock concentration (final ~1000-fold dilution): 10 mM), the “NF-kB SEAP reporter activity” value amounted to 1.57 in the experiment with RAW-Dual [1] (agonist: LPS (TLR4) 0.1 ug/mL), 1.13 in the experiment on RAW-Dual [1] (setting [4]), 1.04 in the experiment with RAW-Dual [1] (setting [5]) and 1.73 in the experiment on RAW-Dual [1] (setting [6]).

For the compound `O=S(=O)(NCCN1CCNCC1)c1ccc(NC2CCCCC2)c(NCc2ccccc2)c1`, the “NF-kB SEAP reporter activity” value with RAW-Dual [2] (setting [7]) worked out at 1.27; with RAW-Dual [2] (setting [8]), 2.03.
